High-throughput results (PubChem BioAssay)
Sampled rows, rich in hits. Any-hit rate of the full collection: about 3.2%.
APOBEC3A inh: inhibitors of human APOBEC3A DNA deaminase | P31941 | recombinant A3A, FAM/TAMRA ssDNA deamination fluorescence | inhibition, % at 20 µM | 0.41% of 330,000 active | AID 493011;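 active = at least 40% inhibition at 20 µM here, with at most 30% in a related deaminase screen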
NTR1 ag: agonists of human neurotensin receptor NTR1. P30989. 0.17% of 330,000 active. AID 493036. NTR1-U2OS beta-arrestin-GFP spot imaging, agonist mode. activation, % at 20 µM;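 active = activation at or above 40% of the spot to cytoplasm intensity ratio, with at least 20 cells analyzed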
AHR act: activates the human aryl hydrocarbon receptor. 2.5% of 320,000 active. AID 2796. AHR-responsive luciferase reporter cells, luminescence. activation, % at 5 µM. P35869; in the data active = activation above about 47%
Target sequence (P35869 whole entry, looked up): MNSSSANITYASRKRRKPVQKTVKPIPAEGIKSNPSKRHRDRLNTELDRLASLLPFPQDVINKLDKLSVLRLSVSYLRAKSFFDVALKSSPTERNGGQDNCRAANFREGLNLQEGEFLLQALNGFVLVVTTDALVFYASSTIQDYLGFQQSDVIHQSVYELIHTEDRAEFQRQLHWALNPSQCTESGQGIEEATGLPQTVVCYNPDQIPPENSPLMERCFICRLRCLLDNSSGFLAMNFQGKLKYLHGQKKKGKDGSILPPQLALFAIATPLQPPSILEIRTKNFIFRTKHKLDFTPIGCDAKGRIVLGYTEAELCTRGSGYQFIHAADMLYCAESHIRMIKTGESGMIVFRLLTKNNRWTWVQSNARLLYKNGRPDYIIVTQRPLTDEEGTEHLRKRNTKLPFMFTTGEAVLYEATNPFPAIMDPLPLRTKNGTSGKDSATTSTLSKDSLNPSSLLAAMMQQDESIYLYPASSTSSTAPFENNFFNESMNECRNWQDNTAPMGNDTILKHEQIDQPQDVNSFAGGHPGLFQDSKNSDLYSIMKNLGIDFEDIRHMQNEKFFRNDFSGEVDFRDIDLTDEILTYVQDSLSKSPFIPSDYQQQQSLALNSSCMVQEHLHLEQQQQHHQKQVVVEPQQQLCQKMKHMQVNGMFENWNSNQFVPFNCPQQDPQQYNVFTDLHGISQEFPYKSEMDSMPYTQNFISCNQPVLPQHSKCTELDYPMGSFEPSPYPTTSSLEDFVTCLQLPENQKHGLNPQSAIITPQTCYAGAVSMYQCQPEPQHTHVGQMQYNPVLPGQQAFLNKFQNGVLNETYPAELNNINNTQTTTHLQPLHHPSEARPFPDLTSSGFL
APOBEC3G inh: APOBEC3G (human) deaminase inhibition | Q9HC16 | recombinant A3G, ssDNA deamination FAM/TAMRA fluorescence | inhibition, % at 20 µM | 0.28% of 330,000 active | AID 493012;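 active = inhibition of at least 40% at 20 µM, with no more than 30% in the related APOBEC3A deaminase screen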
APOBEC3A confirm: APOBEC3A (human) deaminase inhibition, confirmed | 63% of 1,400 active | AID 493151 | inhibition, % at 20 µM | shares compounds with APOBEC3A inh | recombinant A3A, ssDNA deaminase UDG fluorescence assay;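 active = inhibition reaching a set limit, 80% of the first screen's cutoff, at 20 µM in any replicate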
UDG ctr A3A: counter-screen for APOBEC3A inhibitors: UDG | shares compounds with APOBEC3A inh | UDG counterscreen, FAM/TAMRA uracil oligo fluorescence | AID 504714 | 1,000 tested, under 10 active | inhibition, % at 20 µM; call rule not given here
Large screens that a line does not name were inactive (follow-up assays come after a bar, where shown).

O=c1[nH]ncn1-c1ccc(Br)cc1	none
Cc1[nH]c(=O)c(C#N)c(C)c1CCC(=O)NCc1ccc(Cl)cc1	APOBEC3A inh 70.6 | APOBEC3A confirm inactive | UDG ctr A3A inactive
NS(=O)(=O)c1ccc(CCNC(=O)CCS(=O)(=O)c2ccc(Br)cc2)cc1	APOBEC3A inh 45.7 (no result: AHR act) | APOBEC3A confirm 40.3
COc1ccc(NC(C)=[N+](C)CCNS(=O)(=O)c2ccc(Cl)cc2)cc1Cl	APOBEC3A inh 62 | APOBEC3A confirm 69 | UDG ctr A3A inactive
O=C1NC(=S)SC1=C1CCCC1	APOBEC3A inh 62.4 | APOBEC3A confirm 58.1 | UDG ctr A3A inactive
COc1ccccc1-c1nnc(-c2ccc(N3CCOCC3)cc2)o1	none
CCOC(=O)c1c(NC(=O)Cn2nc(C(F)(F)F)cc2C)sc(C)c1C	APOBEC3A inh 45 | APOBEC3A confirm inactive | UDG ctr A3A inactive
CCOC(=O)Cn1c(C)[n+](C)c2cc(Cl)c(Cl)cc21	APOBEC3A inh 87 | APOBEC3A confirm 81 | UDG ctr A3A inactive
Cc1ccc2c(c1)C1CN(C)CCC1N2CC(=O)N(C)c1ccccc1 (configuration not stated)	APOBEC3A inh 51.5 | APOBEC3A confirm 49.7 | UDG ctr A3A inactive
CC(=O)N1SC(N)=NC1c1ccccc1 (configuration not stated)	none
Cc1ccc(/C=N/NC(=O)c2ccc(C(=O)N/N=C/c3ccc(C)s3)o2)s1	none
c1ccc(C2=Nc3ccccc3OC2)cc1	none
CSc1ccccc1NC(=O)c1ccoc1C	none
C(=N\Nc1nc(Nc2ccccc2)nc(N2CCOCC2)n1)/c1c[nH]c2ccccc12	none
COc1ccc(NC(=O)c2cc(-c3ccco3)nc3ccccc23)cn1	APOBEC3A inh 52.3, AHR act 70.5 | APOBEC3A confirm 45.0 | UDG ctr A3A inactive
C=CCn1c(CCCNC(=O)CCC)nc2ccccc21	APOBEC3A inh 47.3 | APOBEC3A confirm inactive | UDG ctr A3A inactive
COc1ccc(NC(=O)CN(C)C(=O)Cn2cnc3c2c(=O)n(C)c(=O)n3C)cc1	none
COc1ccc(CCNC(=O)CCN2C(=O)COc3ccc(C)cc32)cc1OC	none
O=C(NNc1c(Cl)cc(Cl)cc1Cl)C1CCC1	none
CC(C)(C)c1ccc(NC(=O)c2ccc3c(c2)S(=O)(=O)c2ccccc2C3=O)cc1	APOBEC3A inh 44 | APOBEC3A confirm inactive | UDG ctr A3A inactive
Cc1ccc(C(=O)N2CCCCC2)cc1S(=O)(=O)N1CCOCC1	none
O=C(Cc1n[nH]c(=O)[nH]c1=O)N/N=C/CCc1ccccc1	none
COCC(=O)N(C)C[C@H]1N[C@@](C)(C(=O)OC)[C@H]2C(=O)N(C)C(=O)[C@@H]12	none
O=C(N/N=C/c1ccc(OC(=O)c2ccccc2)cc1)c1cccnc1	none
O=C1c2cccc3cccc(c23)C(=O)N1c1ccncc1	none
CCCCc1ccc(NC(=S)NCc2ccccc2OC)cc1	none
CC(=O)N/N=c1\sc2ccccc2n1C	none
COc1ccc(C(=O)NC(C)c2ccc(-n3ccnc3)cc2)cc1[N+](=O)[O-] (configuration not stated)	none
CCc1nc(CNC(=O)c2cc(OC)c(OC)c(OC)c2)no1	APOBEC3A inh 47.7 | APOBEC3A confirm 73.2 | UDG ctr A3A inactive
O=C(CN1C(=O)NC2(CCCCCCC2)C1=O)Nc1cccc(Br)c1	none
O=C(COC(=O)Cc1cccc(C(F)(F)F)c1)Nc1cccc2ccccc12	APOBEC3A inh 40.5 | APOBEC3A confirm inactive | UDG ctr A3A inactive
CCOC(=O)c1ccc2c(c1)nc(-c1ccccn1)n2CC	none
COc1ccc(OCc2nnc(SCC(=O)c3ccccc3)o2)cc1	none
CCN1C(=NCCc2ccccn2)N[C@@H](c2cccc(F)c2)C(C(=O)OC)=C1C	APOBEC3A inh 47.6 | APOBEC3A confirm 63.3 | UDG ctr A3A inactive
CN(C)S(=O)(=O)c1ccc(C(=O)NCC[N+]2(C)CCCCCC2)o1	APOBEC3A inh 93 | APOBEC3A confirm 73 | UDG ctr A3A inactive
O=C(CC1SC(N2CCOCC2)=NC1=O)Nc1ccc(Cl)c(C(F)(F)F)c1 (configuration not stated)	none
C=CCN(C(=O)c1csnn1)C(C(=O)NCc1ccc(F)cc1)c1cccs1 (configuration not stated)	none
COc1ccc(Cl)cc1C(=O)NNC(=O)c1csc(N2CCOCC2)n1	APOBEC3A inh 40.6 | APOBEC3A confirm inactive | UDG ctr A3A inactive
CSc1ccccc1NC(=O)CN(C)CC(=O)c1[nH]c(C)c(C(C)=O)c1C	APOBEC3A inh 67.8 | APOBEC3A confirm 50.2 | UDG ctr A3A inactive
O=C(Nc1ccc(NC(=O)c2ccc(Cl)cc2Cl)cc1)c1cccs1	APOBEC3A inh 53.5 | APOBEC3A confirm 41.2 | UDG ctr A3A inactive
COc1ccccc1OCC(=O)N1CCN(S(=O)(=O)c2ccc(Cl)cc2)CC1	APOBEC3A inh 53 (no result: AHR act) | APOBEC3A confirm inactive
[O-][n+]1c(/C=C/c2ccccc2)ccc2ccccc21	none (no result: AHR act)
O=[N+]([O-])c1ccc(C(O)C[n+]2ccccc2)cc1 (configuration not stated)	APOBEC3A inh 91.5 | APOBEC3A confirm 70.7 | UDG ctr A3A inactive
O=[N+]([O-])c1ccc(Cl)cc1NCC1CCCO1 (configuration not stated)	none
CC(Nc1cc(C)cc(C)c1)=[N+](C)CCNS(=O)(=O)c1ccc(Cl)cc1	APOBEC3A inh 45 | APOBEC3A confirm 67 | UDG ctr A3A inactive
COC(=O)C1=C(C)N(Cc2ccccc2)C(=NCCc2ccccn2)N[C@H]1c1cccc(F)c1	APOBEC3A inh 47.7 | APOBEC3A confirm 63.0 | UDG ctr A3A inactive
Cc1cc(C)c(CSc2ncnc3nc[nH]c23)c(C)c1	APOBEC3A inh 52.6 | APOBEC3A confirm inactive
O=S(=O)(O)c1cc(O)c2c(O)c(N=Nc3cc(Cl)ccc3O)c(S(=O)(=O)O)cc2c1	APOBEC3A inh 91 | APOBEC3A confirm 90 | UDG ctr A3A inactive
COc1ccccc1N=Nc1[nH]c2ccc(C)cc2c1O	APOBEC3A inh 66, AHR act 60 | APOBEC3A confirm 53 | UDG ctr A3A inactive
CC(C)C(NC(=O)COc1ccc2ccccc2c1)C(=O)N/N=C/C=C/c1ccccc1 (configuration not stated)	APOBEC3A inh 41.3 | APOBEC3A confirm 63.0 | UDG ctr A3A inactive
O=C(CN1CCOCC1)N/N=C/c1ccc(-c2ccc(C(=O)O)cc2)o1	APOBEC3A inh 43.3 | APOBEC3A confirm 84.8 | UDG ctr A3A inactive
COc1ccc(OC)c(C(=O)N2CCC(n3nccc3NC(=O)CC(C)C)CC2)c1	none
Cc1ccc(-c2csc(=Nc3cccnc3)n2CCCn2ccnc2)cc1C	none
Cc1cccc(Nc2nn3c(=O)c4ccccc4nc3s2)c1	APOBEC3A inh 46 | APOBEC3A confirm 22 | UDG ctr A3A inactive
Cc1c(C(=O)Nc2nccs2)oc2ccc(F)cc12	none
CC(=O)OCCn1c(C)[n+](CCOC(C)=O)c2cc(Cl)c(Cl)cc21	APOBEC3A inh 82 | APOBEC3A confirm 81 | UDG ctr A3A inactive
CCn1c(SCC(=O)c2ccc3c(c2)OCCO3)nnc1-c1ccco1	none
